From PubChem
GRP78 ERSR act = inducers of ER stress response in human glioma cells. U87-MG GRP78 promoter luciferase reporter, 16 h. Potency, µM, most hits filed as activators. AID 602332. 420,000 tested, 0.02% active; active = well fitted activation curve with a large enough effect; also: series mostly up to about 76 µM; nearly all actives have a fitted effect of over 35% in size
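Stably transfected U87-MG glioma cells carrying a GRP78-based luciferase sensor; 16 h compound incubation. Luminescence end-point read 10 min after Bright-Glo addition at room temperature.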
TRHR enhancer = TRH receptor (human) allosteric enhancement | P34981 | TRHR cells, fluo-8 calcium fluorescence, EC20 TRH enhancement | enhancement, % at 2 µM | 360,000 tested, 0.66% active; in the data active = enhancement above about 30%
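TRHR-expressing cells loaded with fluo-8 calcium dye were read kinetically (ex 480/em 530) during compound addition, then stimulated with an EC20 of TRH (10 nM final). Enhancement of the Gq-mediated intracellular calcium response was scored.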
D1 antagonist = human D1 dopamine receptor antagonism | activity change, negative = inhibition, % at 10 µM | 360,000 tested, 3.2% active | HEK293 TREx D1 cells, calcium flux, dopamine EC80; active compounds read low | P21728; in the data active = activity change below about -30%
Target sequence (P21728 whole entry, looked up): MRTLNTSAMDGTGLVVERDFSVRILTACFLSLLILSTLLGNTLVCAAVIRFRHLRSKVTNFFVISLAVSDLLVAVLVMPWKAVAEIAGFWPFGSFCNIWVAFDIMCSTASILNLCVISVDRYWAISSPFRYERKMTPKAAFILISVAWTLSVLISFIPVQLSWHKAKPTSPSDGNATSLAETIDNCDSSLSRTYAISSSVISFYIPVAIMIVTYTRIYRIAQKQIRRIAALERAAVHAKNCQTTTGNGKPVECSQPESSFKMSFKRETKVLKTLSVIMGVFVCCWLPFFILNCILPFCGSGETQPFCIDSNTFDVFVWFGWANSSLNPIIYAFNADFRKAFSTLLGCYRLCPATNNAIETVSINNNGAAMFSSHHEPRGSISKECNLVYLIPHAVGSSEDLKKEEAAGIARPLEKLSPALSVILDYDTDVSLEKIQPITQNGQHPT
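Antagonism measured as reduced calcium response to an EC80 dopamine addition following 180 s compound pre-read; cells were inducible HEK293 Trex D1 plated overnight at 30 C, read kinetically at 1 cycle/sec.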
TRHR ag = TRH receptor (human) agonism; 360,000 tested, 0.18% active; P34981; TRHR cells, calcium flux fluo-8, FDSS agonist mode; activation, % at 2 µM
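Read-out: compound-evoked intracellular calcium rise in TRHR cells, fluo-8 dye, kinetic FDSS fluorescence at 1 s/cycle following a 10-cycle baseline. Cells cultured overnight before dye loading (30 min–1.5 h, RT).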
D1 agonist = activates the human D1 dopamine receptor | P21728 | HEK293 T-REx D1 cells, calcium flux, agonist mode | activation, % at 2 µM | 360,000 tested, 1% active | AID 504660
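Tetracycline-induced HEK293 TREx D1 cells, force-coupled to calcium signalling, were dye-loaded with a no-wash calcium kit. Compound was pin-added after a 10 s baseline. Fluorescence was read kinetically at 1 cycle/s for 180 s, with calcium rises flagged as agonism.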
D1 PAM = enhances dopamine response at the human D1 receptor | HEK293 TREx D1 cells, calcium flux, dopamine EC20 potentiation | potentiation, % at 10 µM | 360,000 tested, 0.036% active; in the data active = potentiation above about 30%
A number is an active result; 0 = inactive; ? = inconclusive; - = no result given. Sampled rows, rich in hits. Any-hit rate of the full collection: about 4%. Rule as the data show it, unless noted: active = activation above about 30%; inactive = the rest.

SMILES	GRP78 ERSR act	TRHR enhancer	D1 antagonist	TRHR ag	D1 agonist	D1 PAM
COc1ccc(Br)cc1CNC(=O)C1CCN(S(=O)(=O)N2CCCCC2)CC1	0	0	0	0	0	0
COC(=O)c1ccc2cc(C)cc(C)c2n1	0	-	-	-	-	-
Cc1cc(C)n(CCN(C)c2nc3nonc3nc2NC2CC2)n1	0	0	0	0	0	0
COc1ccc(S(=O)(=O)NCc2ccc3c(c2)OCO3)cc1OC	0	0	-54.8	0	0	0
O=C(Nc1ccccc1Oc1ccccc1)c1cc([N+](=O)[O-])ccc1Cl	0	41	0	0	0	0
Cc1[nH]c2ccccc2c1SCC(=O)N1CCC(C)CC1	0	0	-48.5	0	0	0
CC(C)c1ccc(NC(=O)Nc2cc3sccc3n2C)cc1	0	0	-36.8	0	0	0
Fc1ccccc1NC(=S)N(CCN1CCCCCC1)Cc1cccs1	0	0	-31.9	0	0	0
O=C(NCCCN1CCCC1=O)c1cccc(Oc2ccccc2)c1	0	0	0	0	0	0
O=C(c1ccccc1F)N1CCN(c2ccccc2)CC1	0	0	0	0	0	0
O=C(Cc1ccccc1)Nc1ccc(C(=O)Nc2ccc(O)cc2)cc1	0	0	0	0	33.1	0
COc1cc(CC(=O)OCC(=O)N2CC(=O)Nc3ccccc32)cc(OC)c1OC	0	0	-32.7	0	0	0
CCOC(=O)C1=C(CC)OC(N)=C(C#N)C1c1ccc(OC)c(C)c1OC (configuration not stated)	0	0	0	0	0	0
CCOC(=O)c1cnc(-n2nc(C)cc2C)nc1Nc1ccc(O)cc1	0	0	0	0	0	0
COC(=O)COc1ccc(=O)n(-c2ccccc2)n1	0	0	0	0	0	0
COc1ccccc1C(=O)Nc1cc(Cl)ccc1O	0	0	0	0	0	0
O=C(O)c1cc2nc3c(c(C(F)(F)F)n2n1)CCCC3	0	0	0	0	0	0
O=C(Nc1cccc(F)c1)c1oc2ccccc2c1NC(=O)C12CC3CC(CC(C3)C1)C2	0	0	0	0	0	0
COc1ccc(S(=O)(=O)c2cn(CC(=O)Nc3ccccc3)c3ccc(Cl)cc3c2=O)cc1	0	0	-45	0	0	0
CCOc1ccc(C2CC(=O)NC(NC(=O)c3ccc(C)cc3)=N2)cc1 (configuration not stated)	0	34.7	0	0	0	0
O=C(NC(N1CCOCC1)C(Cl)(Cl)Cl)c1ccco1 (configuration not stated)	0	0	0	0	0	0
COc1ccc(-c2ccc(CNCCCSc3nnnn3C)o2)cc1Cl	0	0	0	0	37	0
O=C(NCc1ccc(-c2csnn2)cc1)c1cc(Cl)cc(Cl)c1	0	0	0	0	0	0
CCOC(=O)N1CCN(C(=O)c2ccc(Cl)c(S(=O)(=O)Nc3ccccc3)c2)CC1	0	0	0	0	0	0
COc1ccc(C(=O)N(c2ccc(OC)cc2)S(=O)(=O)c2cccs2)cc1	0	0	0	0	0	0
SMILES	GRP78 ERSR act	TRHR enhancer	D1 antagonist	TRHR ag	D1 agonist	D1 PAM
COC(=O)C1Cc2c([nH]c3ccccc23)C2(CCN(Cc3ccccc3)CC2)N1 (configuration not stated)	0	0	-39	0	58	0
Cc1cccc(Cl)c1NC(=S)NN	0	0	-42.1	0	0	0
Cc1cc(C)c(C(=O)OCC(=O)Nc2cccc(S(=O)(=O)N3CCCCC3)c2)c(C)c1	0	0	0	0	37	0
Cc1ccc(-c2csc(Nc3ccc(C(=O)O)cc3)[n+]2Cc2ccccc2)cc1	0	32.6	0	0	0	0
O=C(NCc1ccc2c(c1)OCO2)c1n[nH]c(=O)c2ccccc12	0	0	-50	0	0	0
COc1cc(C(=O)Nc2cccc(-c3nncn3C)c2)cc(OC)c1OC	0	33.9	0	0	0	0
COc1ccccc1C(=O)NC(CCSC)C(=O)OC(C)C(=O)NC1CC1 (configuration not stated)	0	0	0	0	0	0
COc1cccc(N=Nc2c(N)[nH]n3c(=O)cc(-c4ccccc4)nc23)c1	0	0	-40	0	0	0
O=C(COc1ccccc1)NCC(=O)N/N=C/c1cccs1	0	0	0	0	0	0
Nc1cccc2nc3ccccc3cc12	?	0	0	0	0	0
CN1CCN(CCC(=O)Nc2ccc(OCc3ccccc3)cc2)CC1	0	0	0	0	0	0
COc1ccc(OC)c(/C=C2\N=C(c3ccccc3)OC2=O)c1	0	0	0	0	74	0
N#C/C(=C(O)\C=C\c1ccccc1)c1nc2ccccc2[nH]1	0	0	-31	0	0	0
CC1(C)NC(=O)N(CC(O)CN(c2ccccc2)S(=O)(=O)c2ccc([N+](=O)[O-])cc2)C1=O (configuration not stated)	0	0	0	0	0	0
CCc1ccc(C2=CC(c3c(F)cccc3Cl)n3c(nc4ccccc43)N2)cc1 (configuration not stated)	0	0	0	0	39	0
COc1ccc(CNCc2cc(C)c(OC)cc2C)c(OC)c1	0	0	0	0	30.3	0
COc1ccc(CCNC(=O)COC(=O)c2cccn2C)cc1	0	-	-	-	-	-
O=C(C1=NN(c2ccccc2)C2C(=O)N(c3cccc(Cl)c3)C(=O)C12)c1ccccc1 (configuration not stated)	0	0	0	41	104	0
Cc1ccc(C(=O)NC2CC(C)(C)NC(C)(C)C2)cc1S(=O)(=O)N1CCCCC1	0	0	0	0	0	0
COc1cc(-c2noc(-c3ccc(NC4CCCC4)c([N+](=O)[O-])c3)n2)cc(OC)c1OC	0	0	-30	0	0	0
COc1cccc(-c2c(C(=O)N/N=C/c3ccsc3)nnn2-c2nonc2N)c1	0	0	0	0	162.5	0
COc1cc(OC)c(NC(=O)CCCn2nc(C)c3sc4ccccc4c3c2=O)cc1Cl	0	0	-71	0	0	0
COc1ccc(OC)c(CCNc2ncnc3onc(-c4ccc(F)cc4)c23)c1	0	0	-32.4	0	33.3	0
Fc1ccc(COc2ccc3ccccc3c2CNc2nn[nH]n2)cc1	0	0	0	0	0	0
COc1ccc(CCN(C)CCC(=O)Nc2cccc(C)c2)cc1OC	0	0	-32.6	0	0	0
Cc1ccc(C(=O)NC(C)CCc2ccccc2)cc1[N+](=O)[O-] (configuration not stated)	0	0	-62.2	0	0	0
O=C(NNc1ccc([N+](=O)[O-])cn1)Nc1ccc(N=Nc2ccccc2)cc1	0	-	-	-	-	-
